# Most compounds without a hit are left out; they make up all but 7% or so of the library.
# PI5P4Ka inh = PI5P4K alpha (human) kinase inhibition. P48426. PI5P4Kalpha enzyme, ADP-Glo luminescence, 60 min; hits give low values. max response, %. 330,000 tested, 1.2% active; active = max response of -50% or lower; inconclusive = between -30% and -50%; inactive = -30% or higher; note: value at the top dose of about 77 µM; % is set by controls: 0 for no effect and ±100 for the full control effect
#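 Human PI5P4Kalpha with substrate in 0.038 M HEPES pH 7.4, 0.28 mM EGTA, 0.1% CHAPS, 5% DMSO; reaction started with 5 microM ATP (final), 60 min at room temperature. ADP formed read by ADP-Glo luminescence.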
# BAZ2B block = BAZ2B (human) inhibition. Q9UIF8. AlphaScreen BAZ2B-H3K14Ac peptide displacement. Potency, µM (titrated, usually from 114 µM), for the others: at the top dose activity change, negative = inhibition, actives largely listed as inhibitors. 360,000 tested, 4.4% active. AID 504333; note: potency is the fitted concentration of half-maximal effect; % is set by controls: 0 for no effect and ±100 for the full control effect; nearly all actives have a fitted effect of over 60% in size
#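 In this displacement format the biotinylated H3(5-23) peptide acetylated at Lys14 serves as ligand at 50 nM, with BAZ2B at 50 nM in PBS pH 7.4 containing 0.01% Tween-20. Donor and acceptor beads are 10 ug/mL final.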
# HP1b binding inh = inhibitors of HP1-beta chromodomain binding to methylated histone tails; P83916; AlphaScreen HP1-beta / biotin-H3K9me3 peptide binding; Potency, µM (series often up to 114 µM), without a hit: top-dose activity change, negative = inhibition, actives largely listed as inhibitors; 390,000 tested, 0.56% active; note: potency is the fitted concentration of half-maximal effect; nearly all actives have a fitted effect of over 70% in size
#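 HP1-beta protein (50 nM final) preincubated 30 min at room temperature with biotinylated H3(1-18)K9me3 peptide (50 nM) in PBS pH 7.4, 0.01% Tween-20, then compound added for 30 min. AlphaScreen streptavidin donor/nickel chelate acceptor beads (10 ug/mL final), 30 min dark, luminescence read.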
# JMJD2A Tudor = JMJD2A Tudor domain (human) inhibition; Potency, µM (titrated, usually from 114 µM), for the others: at the highest dose activity change, negative = inhibition, hits mostly inhibitors; 390,000 tested, 4.4% active; AlphaScreen JMJD2A-Tudor / H3K4me3 peptide binding; AID 504339; note: potency is the fitted concentration of half-maximal effect; % is set by controls: 0 for no effect and ±100 for the full control effect; nearly all actives have a fitted effect of over 50% in size
# KAT2A inh = blocks human GCN5L2 histone acetyltransferase | Q92830 | GCN5L2 HAT assay, ThioGlo1 CoA-SH fluorescence | Potency, µM (series often up to 58.9 µM), inactives show at the top dose activity change, negative = inhibition, most hits filed as inhibitors | 390,000 tested, 0.21% active | AID 504327; note: potency is the fitted concentration of half-maximal effect; % is set by controls: 0 for no effect and ±100 for the full control effect
# Target sequence (Q92830 whole entry, looked up): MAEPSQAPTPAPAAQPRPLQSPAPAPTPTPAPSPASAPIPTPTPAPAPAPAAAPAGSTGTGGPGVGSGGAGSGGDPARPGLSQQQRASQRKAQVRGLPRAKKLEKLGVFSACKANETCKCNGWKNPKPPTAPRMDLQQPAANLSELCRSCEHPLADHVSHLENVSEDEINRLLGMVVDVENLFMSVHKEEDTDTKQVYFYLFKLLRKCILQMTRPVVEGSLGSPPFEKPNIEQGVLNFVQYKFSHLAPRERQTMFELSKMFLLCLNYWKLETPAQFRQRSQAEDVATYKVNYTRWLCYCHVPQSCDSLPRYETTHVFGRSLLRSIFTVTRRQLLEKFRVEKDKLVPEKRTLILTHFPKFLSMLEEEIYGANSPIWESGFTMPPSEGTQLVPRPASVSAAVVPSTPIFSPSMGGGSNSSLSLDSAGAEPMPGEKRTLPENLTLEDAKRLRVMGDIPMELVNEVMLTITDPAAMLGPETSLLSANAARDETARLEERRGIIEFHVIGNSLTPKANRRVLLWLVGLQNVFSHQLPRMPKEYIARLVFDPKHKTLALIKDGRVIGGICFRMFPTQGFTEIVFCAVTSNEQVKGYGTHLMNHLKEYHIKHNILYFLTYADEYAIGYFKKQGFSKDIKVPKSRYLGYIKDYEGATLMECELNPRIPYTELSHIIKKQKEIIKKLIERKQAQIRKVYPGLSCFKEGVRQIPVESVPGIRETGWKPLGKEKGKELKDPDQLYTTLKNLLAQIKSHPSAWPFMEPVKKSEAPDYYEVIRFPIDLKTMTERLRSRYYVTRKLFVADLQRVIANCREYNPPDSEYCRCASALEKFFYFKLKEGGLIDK
#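 Enzyme at 20nM final was mixed with library compounds for 15 min at room temperature. Peptide H3(1-25) at 75uM, acetyl-CoA at 70uM and ThioGlo1 at 50uM were then added. Plates were read immediately and after 20 min (Ex340nm/Em540nm).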
# PLK1 PBD block = blocks phosphopeptide binding to human PLK1 polo-box domain. P53350. 360,000 tested, 2.8% active. AID 720504. Potency, µM, inactives show max response, negative = inhibition, hits mostly inhibitors. Plk1 PBD binding of FITC phosphopeptide, fluorescence polarization; note: potency is the fitted concentration of half-maximal effect; series mostly up to about 57 µM; % is set by controls: 0 for no effect and ±100 for the full control effect; nearly all actives have a fitted effect of over 65% in size
# An asterisk follows results filed as active; ? = inconclusive; · = not tested or not shown; [ ] = another dose, or the depositor's remark. Unless noted, calls come from the whole dose curve; as a rule, active = well fitted curve in the direction sought with a large enough effect; inconclusive = small, poorly fitted or top-dose-only effect, or another doubt; inactive = no such curve, though single readings can be large; an effect the other way counts as inactive or inconclusive.
SMILES,PI5P4Ka inh,BAZ2B block,HP1b binding inh,JMJD2A Tudor,KAT2A inh,PLK1 PBD block
COc1ccc(NC(=O)CN(C)C(=O)c2sc3cc(Cl)ccc3c2Cl)cc1,0,-6%,21%,-7%,2%,0%
COc1ccc(C(=O)c2ccc([N+](=O)[O-])cc2Cl)cc1,0,?,?,56µM*,-22%,-10%
[O-]/C(=C(\C(=S)Nc1ccc(SC(F)F)cc1)[n+]1ccccc1)c1cc(Cl)ccc1Cl,-2,?,-18%,?,-8%,-10%
O=C(O)c1cccc(N2C(=O)/C(=C/c3ccc([N+](=O)[O-])cc3)C=C2c2ccccc2)c1,-23,40µM*,-26%,25µM*,-8%,?
CC(C)CC(=O)NC(=S)Nc1ccc(S(=O)(=O)N2CCCC2)cc1,3,-15%,-10%,-20%[11.4 µM],16%,24µM*
CCc1ccc(-c2cc(-c3n[nH]c(=S)n3CC)c3ccccc3n2)cc1,·,?,·,·,-3%,·
O=C1OC(NC(=O)c2ccccc2)C(n2cc(CO)nn2)=C1Cl (configuration not stated),?,?,?,89µM*,-6%,9.5µM*
CN(C(=S)NC(=O)Cc1ccccc1)c1ccccc1,1,-10%,21%,-6%[57.1 µM],-4%,30µM*
COC(=O)C1=C(C)NC(=O)C1(NC(=O)c1ccncc1)C(F)(F)F (configuration not stated),-12,4%,21%,?,-1%,21µM*
Oc1ccc(C=NNC(=S)Nc2ccc(F)cc2)c(O)c1,-28,·,19%,?,·,-9%
COc1ccccc1C(C)NC(=O)CN(C)CC(=O)Nc1c(C)cccc1C (configuration not stated),-2,-1%,43%,-15%,-1%,-4%
O=c1cc(-c2nn[nH]n2)[nH]c(=O)[nH]1,-70*,·,39%,?,·,-3%
O=C(OCc1nc2ccccc2[n+]([O-])c1C(=O)c1ccccc1)c1cccs1,-2,?,-18%,79µM*,-9%,3%
CC(C)CCN1C(=O)CSCC1(C)C(=O)NC(C)C (configuration not stated),6,·,·,·,·,-2%
Cc1ccc(CNC(=O)Cn2ncc3c([nH]c4ccc(C)cc43)c2=O)cc1,·,9%[57.1 µM],12%,-5%,-1%,·
Cc1c(C(=O)NCc2cccc(Cl)c2)sc2nc3n(c(=O)c12)CCCC3,·,18µM*,61%,79µM*,-9%,·
O=C(O)c1ccc(/C=C2/SC(=S)N(Cc3ccccc3)C2=O)cc1,5,?,2%,?,-11%,?
COc1ccc(Cl)cc1NC(=S)NNC(=O)C1(C)CC1(Cl)Cl (configuration not stated),-52*,-2%,-9%,-31%,0%,?
CCCNc1cc(=S)nc(N)[nH]1,-24,-30%,?,22µM*,-2%,19µM*
Cc1ccc(S(=O)(=O)N2[C@@H](c3ccc(Br)cc3)C(C(=O)O)=C[C@H]2C(C)(C)C)cc1,-4,·,13%,-20%,-2%,-26%
C=CCOc1c(Br)cc(/C=N/O)cc1OCC,5,0%,9%,-6%[57.1 µM],-5%,30µM*
COCCN(C(=O)c1ccc(-c2ccc([N+](=O)[O-])cc2)o1)c1c(N)n(CC(C)C)c(=O)[nH]c1=O,-26,-1%,23%,-15%,-4%,-10%
Clc1ccc(/C=N/c2c(-c3ccco3)nc3ccccn23)cc1,·,?,?,45µM*,-3%,-3%
CN1C2C=CC(=O)C1C1C(=O)N(c3ccccc3)C(=O)C12 (configuration not stated),-14,·,·,·,·,-16%
Oc1c(Cl)cc(Cl)cc1/C=N/c1nccs1,?,-2%,16%,-18%,-4%,34µM*
SMILES,PI5P4Ka inh,BAZ2B block,HP1b binding inh,JMJD2A Tudor,KAT2A inh,PLK1 PBD block
COc1ccc(S(=O)(=O)n2nc(C)c(S(=O)(=O)N3CCOCC3)c2C)cc1OC,·,?,·,·,-11%,·
C[C@@H]1CN([C@H](C)CO)C(=O)Cc2cc(NS(=O)(=O)c3cn(C)cn3)ccc2O[C@H]1CN(C)S(=O)(=O)c1ccc(Cl)cc1,3,·,73%,-10%,-2%,-6%
CCN(C(=O)C1CCN(S(=O)(=O)c2ccc3c(c2)CCCN3C(C)=O)CC1)c1cccc(C)c1,·,0%,30%[57 µM],-4%,-7%,·
CCOc1ccccc1N1CCN(Cc2ccc(Br)s2)CC1,·,?,?,3.2µM*,-5%,0%
CC(NCC(O)COCCC12CC3CC(CC(C3)C1)C2)c1ccccc1 (configuration not stated),2,-7%,38%,?,-12%,30µM*
OC[C@H]1OC(O)[C@@H](O)[C@@H](O)[C@H]1O (some centres not stated),·,·,·,·,0%,·
O=[S+]([O-])(c1c(F)cccc1F)N1CCN([S+](=O)([O-])c2csc3ccccc23)CC1,·,·,·,-16%,·,·
CN(C)/C=C/c1[nH]c(=O)[nH]c(=O)c1[N+](=O)[O-],-80*,-2%,35%,-4%,-8%,0%
CNc1ccc(/C=C/C(=O)c2cccc3ccccc23)cc1[N+](=O)[O-],18,7.1µM*,16µM*,8.9µM*,-7%,2%
CNc1cc(F)nc(F)n1,-19,0%,10%,?,-1%,9.5µM*
O=C(CC(CC(=O)c1ccccc1)c1ccccn1)c1ccccc1,1,·,20%[57 µM],17%,·,2%
Cc1cc(NC(=O)Nc2nnc(N(C)Cc3ccccc3)s2)ccc1Br,·,36%,49%,19%,-8%,·
CC(C)(C)NC1=NCCNC(c2ccccc2)=C1,-1,·,·,·,·,3%
Cc1ccccc1N=Nc1c(C)[nH]n(-c2ccccc2)c1=O,7,?,35µM*,?,2%,-1%
Brc1ccc(C=Nc2ccc(Nc3ccccc3)cc2)s1,26,40µM*,?,28µM*,-4%,8%
CN(CC(=O)Nc1ccc(Cl)c(C(F)(F)F)c1)C(=O)C1CSC2(C)CCC(=O)N12 (configuration not stated),11,7%,10%,-12%,-1%,-2%
Cc1ccc(/C=C/c2nc3ccccc3[nH]2)cc1,·,7%,29%,-7%,1%,·
CCCC(=O)NC(c1ccc(OC)c(OC)c1)c1cc(Cl)c2cccnc2c1O (configuration not stated),1,-11%,37%,-21%,-1%,2%
COc1cc(OC)c(C2C=C(c3ccc(C)cc3)Nc3c(C(=O)Nc4ccccc4)cnn32)cc1OC (configuration not stated),·,-31%,7%,?,-16%,·
O=C(C=C1SCCS1)/C=C/c1ccco1,-57*,50µM*,?,45µM*,?,?
Cc1ncc(CCl)c2c1OC(C)(C)OC2,3,50µM*,49%,?,0%,-3%
